Test results from PubChem BioAssay AID1376 (SRMLSC, 2008).
In all, about 220,000 compounds went through this assay and about 530 (0.24%) were called active. Rule as the data show it: active = inhibition above about 13%; inconclusive = no clear call, values can overlap the other calls; inactive = below that. What follows is part of a selection rich in actives, with near analogues and random picks from the rest. Measured potencies and affinities stand elsewhere.

Target: Bifunctional protein GlmU (Mycobacterium tuberculosis (strain ATCC 25618 / H37Rv)) (UniProt P9WMN3)
Assay: inhibition of mycobacterial GlmU enzyme – biochemical, glucosamine-1-phosphate acetyltransferase (AID 1376);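 also: 0% = complete reaction with vehicle and 100% = reaction without substrate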
Settings: M. tuberculosis GlmU acetyltransferase enzyme assay; stronger effect = higher value;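 tested at 30 µM in the primary screen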

Chain of Bifunctional protein GlmU (Mycobacterium tuberculosis (strain ATCC 25618 / H37Rv)) (P9WMN3 whole entry, looked up): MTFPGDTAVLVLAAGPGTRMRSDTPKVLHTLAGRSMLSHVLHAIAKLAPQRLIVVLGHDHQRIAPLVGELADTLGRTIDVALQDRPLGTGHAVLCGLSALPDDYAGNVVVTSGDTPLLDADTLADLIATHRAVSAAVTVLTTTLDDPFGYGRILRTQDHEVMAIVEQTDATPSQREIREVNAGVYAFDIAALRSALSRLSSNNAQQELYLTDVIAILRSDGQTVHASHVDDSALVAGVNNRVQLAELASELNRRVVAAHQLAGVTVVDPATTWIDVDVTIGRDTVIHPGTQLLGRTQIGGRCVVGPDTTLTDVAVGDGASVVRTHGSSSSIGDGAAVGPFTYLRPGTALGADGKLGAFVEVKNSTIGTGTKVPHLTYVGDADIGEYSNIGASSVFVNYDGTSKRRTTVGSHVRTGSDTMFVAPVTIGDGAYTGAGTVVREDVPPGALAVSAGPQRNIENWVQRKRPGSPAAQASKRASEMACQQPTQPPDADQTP

Compound	inhibition
COc1ccc(/C=C/C(=O)C2CC2)cc1COc1cccc(C)c1C	1.77% (inactive)
O=C(/C=C/c1ccco1)NC(=S)Nc1cccc(-c2nc3ccccc3s2)c1	-0.02% (inactive)
O=C(CSC1CN(C(c2ccccc2)c2ccccc2)C1)N/N=C/c1ccccc1	1.05% (inactive)
O=C(O)C(Cc1ccccc1)N1C(=O)/C(=C/c2ccccc2)SC1=S (stereo unspecified)	7.96% (inactive)
COc1cc(/C=N/Nc2nc3ccccc3s2)cc([N+](=O)[O-])c1O	13.2% (active)
Cc1noc(C)c1COC(=O)C(c1ccccc1)c1ccccc1	-2.73% (inactive)
Cc1cccc(-c2nc3c(c(SCC(N)=O)n2)CCCC3)c1	14.5% (active)
O=S(=O)(NCc1ccc(F)cc1)c1ccc2c(c1)OCCO2	4.82% (inactive)
Cc1cc(/C=C2\SC(=S)NC2=O)c(C)n1C	5.92% (inactive)
O=C(O)c1ccc2c(c1)C1C=CCC1C(c1ccncc1)N2 (stereo unspecified)	-9.79% (inactive)
CCCCC1(C)OC(=O)C(=Cc2ccc(-c3ccc(Cl)c(C(=O)O)c3)o2)C(=O)O1 (stereo unspecified)	0.45% (inactive)
CCCCn1c(-c2csc(C(C)C)c2)n[nH]c1=S	-1.43% (inactive)
Cc1ccc(-n2c(C)cc(/C=C3/C(=N)N4C(c5ccccc5)=CSC4=NC3=O)c2C)cc1	7.47% (inactive)
COc1ccc(C(=O)NC(=S)NC(C)C)cc1Br	4.89% (inactive)
CC1(C)CC(=O)C(C=Nc2ccc(Cl)cn2)=C(O)C1	13.9% (active)
O=C1CC(=O)c2c1cccc2[N+](=O)[O-]	17% (active)
Cc1nn(Cc2ccc(Cl)cc2)c(=O)n1N(C)c1ncc(C(F)(F)F)cc1Cl	-1.59% (inactive)
Cc1sc2nc(SCC(=O)NCCO)n(C)c(=O)c2c1C	3.09% (inactive)
O=C1N=C(N2CCOCC2)S/C1=C\c1ccc(-c2ccccc2Cl)o1	2.7% (inactive)
COCc1cc(C)nc(SCC(=O)Nc2cccc(C)c2C)c1C#N	3.01% (inactive)
CCS(=O)(=O)c1c([N+](=O)[O-])ncn1C	5.34% (inactive)

Compound	inhibition
Cc1ccc(-c2nnn(CC(=O)N(Cc3ccco3)C(C(=O)NC(C)(C)C)c3cccs3)n2)o1 (stereo unspecified)	1.32% (inactive)
O=C1CCN(S(=O)(=O)c2ccccc2)CCN1CCOCc1ccc(F)cc1	-0.16% (inactive)
Cc1cc(N2CCN(C(=O)c3ccco3)CC2)n2nc(-c3cccc(F)c3)cc2n1	-0.85% (inactive)
O=C(O)/C=C/C(=O)Nc1ccc2nccnc2c1	0.78% (inactive)
Cc1cc(/C=C2\C(=O)NC(=O)N(Cc3ccco3)C2=O)c(C)n1-c1ccc(C(=O)O)cc1	9.99% (inactive)
O=C1N=c2ccccc2=C1c1sc(=S)n(NC(=O)c2ccccc2)c1O	13.4% (active)
N#C/C(=C/c1ccncc1)c1nc2ccccc2s1	-6.23% (inactive)
O=S1(=O)CCN(Cc2cccc(Cl)c2)CC1	-7.45% (inactive)
COc1ccccc1CCNC1CCC(C)CC1 (stereo unspecified)	1.25% (inactive)
O=C(O)C1CCCCC1C(=O)Nc1ccccc1F (stereo unspecified)	13.6% (active)
Clc1nssc1=Nc1ccc(Br)cc1	18% (inactive)
CCN=C1S/C(=C\c2cc(OCC)c(O)cc2Br)C(=O)N1CC	-1.66% (inactive)
CCOc1ccc(/C=C(/NC(=O)c2ccc(Cl)cc2)C(=O)O)cc1OCC	-0.87% (inactive)
COc1cccc(NC(=O)CN(C)C(C)C(=O)Nc2cc([N+](=O)[O-])ccc2Cl)c1 (stereo unspecified)	-8.73% (inactive)
Cc1c(C(=O)OCCOc2ccccc2)[nH]c2c1C(=O)CCC2	2.56% (inactive)
O=CC(Cl)P(=O)(N1CCOCC1)N1CCOCC1 (stereo unspecified)	5.15% (inactive)
CCOC(=O)C1=C(C)N=C2SC(C)C(=O)N2C1c1ccc(OC(C)=O)c(OC)c1 (stereo unspecified)	5.74% (inactive)
CCOC(=O)CSC1=C(C#N)C(c2ccccc2OCC)C(C(=O)OCC)C(=O)N1 (stereo unspecified)	13.2% (active)
COc1ccc(Br)cc1S(=O)(=O)N1CCOCC1	-4.63% (inactive)
N#Cc1c(Nc2ccccc2Cl)s[nH]c1=O	0.08% (inactive)
Cc1ccc(NC(=O)CSc2nnc(-c3ccco3)c(-c3ccco3)n2)cc1	6.2% (inactive)

Compound	inhibition
CC(C)(C)NC(=S)Nc1ccc(Nc2ccccc2)cc1	13.4% (active)
Cc1csc(SCC(=O)N(C)CC(=O)Nc2ccc(F)cc2)n1	-5.2% (inactive)
Cc1nc2cc(NC(=O)NCc3ccc4c(c3)OCO4)ccc2o1	0.01% (inactive)
Nc1ccc(C(=O)O)cc1[N+](=O)[O-]	-10.2% (inactive)
O=C(CCSc1ccccc1)Nc1nnc(-c2ccccc2)o1	-1.24% (inactive)
CCCCC(CC)C1OCC(CN2CCCCC2)O1 (stereo unspecified)	7.5% (inactive)
Cn1nc(C(F)(F)F)c2cc(C(=O)O)sc21	0.57% (inactive)
CC(c1ccccc1)C1CC(=O)N(c2ccc(C(=O)O)cc2)C1=O (stereo unspecified)	-1.47% (inactive)
CCc1ccc2oc(C(=O)Nc3ccc(S(N)(=O)=O)cc3)c(C)c2c1	1.87% (inactive)
Cc1ccc(N/C=C(/C#N)c2ccsc2)cc1	1.11% (inactive)
COc1cc(C(c2c(O)c3ccccc3oc2=O)c2c(C)n(C)n(-c3ccccc3)c2=O)ccc1O (stereo unspecified)	22.1% (inactive)
CCOC(=O)C1CCCN(CC(=O)Nc2c(F)c(F)c(F)c(F)c2F)C1 (stereo unspecified)	0.78% (inactive)
N#CC(C#N)=Cc1cccn1-c1ccc(C(=O)O)cc1	13.8% (active)
CN/N=C(\Cc1nc2ccccc2[nH]1)c1ccc([N+](=O)[O-])cc1	2.32% (inactive)
O=S1(=O)CCC(N=Cc2cc(Br)ccc2O)C1 (stereo unspecified)	-0.36% (inactive)
CN1CCN(C(=S)NC(=O)c2ccc(C(C)(C)C)cc2)CC1	0.68% (inactive)
O=C(O)C[C@@H]1C(=O)O[C@@H]2C(COC(=O)c3cc(O)c(O)c(O)c3)O[C@@H](OC(=O)c3cc(O)c(O)c(O)c3)[C@@H](OC(=O)c3cc(O)c(O)c4c3[C@H]1[C@H](O)C(=O)O4)[C@H]2OC(=O)c1cc(O)c(O)c(O)c1 (stereo partly specified)	67.3% (active)
Cc1ccc(CCNC(=O)CN(C)S(=O)(=O)c2ccc3c(c2)c(=O)n(C)c(=O)n3C)cc1	2.34% (inactive)
CC(C)COc1ccc(C2NC(=O)NC2=O)cc1 (stereo unspecified)	-0.34% (inactive)
